Test results from PubChem BioAssay AID485314 (National Center for Advancing Translational Sciences (NCATS), 2010).
About 4,500 (1.3%) of roughly 340,000 compounds were called active. Roughly 5% stayed inconclusive and do not appear here. Many of the other results were omitted from the sample, so actives are more common in it than they were. Values without a mark were called inactive. Calls come from the whole dose curve; as a rule, active = well fitted inhibition curve with a large enough effect; inconclusive = small, poorly fitted or top-dose-only effect, or another doubt; inactive = no such curve, though single readings can be large or run the other way.

Each compound was assayed against DNA polymerase beta (Homo sapiens) (UniProt P06746) (assay: qHTS Assay for Inhibitors of DNA Polymerase Beta). Conditions: Pol beta primer extension/strand displacement, fluorescence kinetic; series mostly up to 114 µM; activity change, negative = inhibition: at the top concentration.
Text: The base excision repair system in human cells is a target for therapeutic modulation of the response to irradiation treatment and DNA-damaging drugs. A key enzyme in this system is the bi-functional DNA polymerase known as DNA polymerase Beta (Pol Beta). The following is a homogeneous kinetic assay to study the primer extension and strand-displacement reaction catalyzed by pol beta.
A stepwise description of the 1536-well assay is shown in next Table. Three microliters of reagents (buffer in column 3 and 4 as negative control and 10 nM Pol beta in columns 1, 2, and 5-48) was dispensed into 1,536-well black solid-bottomed plate. Compounds (23 nL) were transferred via Kalypsys pin tool equipped with 1536-pin array (10 nL slotted pins, V&P Scientific, San Diego, CA). The plates were incubated for 15 min at room temperature, and 1 uL substrate (50 nM final concentration) were added to start the reaction and immediately read at 0 min read on Viewlux reader. The plate were further incubated for 10 min at room temperature, and then read on Viewlux again. Throughout the screen, reagent bottle and all liquid lines were chilled and made light-tight to minimize reagent degradation. All screening operations were performed on a fully integrated robotic system (Kalypsys, San Diego, CA) containing one RX-130 and two RX-90 anthropomorphic robotic arms (Staubli, Duncan, SC). Library plates were screened starting from the lowest and proceeding to the highest concentration, and a double-dipping step of the highest concentration was required to access higher concentrations of compounds. Vehicle-only plates, with DMSO being pin-transferred to the entire column 5-48 compound area, were inserted uniformly at the beginning and the end of each library in order to monitor for and record any shifts in the background, which can be affected by reagent dispensers or loss in enzyme activity overtime. Screening data were corrected, normalized, and concentration-effect relationships were derived by using publicly-available curve fitting algorithms developed in-house (http://ncgc.nih.gov/pub/openhts). A four parameter Hill equation was fitted to the concentration-response data by minimizing the residual error between the modeled and observed responses.
% is set by controls: 0 for no effect and ±100 for the full control effect; potency is the fitted concentration of half-maximal effect.

In order of rising “activity change, negative = inhibition” value:
1. O=C1NC(=O)N(c2ccccc2)C(=O)/C1=C/c1ccc([N+](=O)[O-])s1  -41.5%
2. O=C1NC(=O)N(c2ccc(F)cc2)C(=O)/C1=C/c1ccc2c(c1)CCCN2Cc1ccccc1  -25.1%
3. COc1cccc(N2C(=O)NC(=O)/C(=C\c3cn(C)c4ccccc34)C2=O)c1  -23%
4. COc1ccc(CN2C(=O)NC(=O)/C(=C\c3ccc(OC)c(OC)c3OC)C2=O)cc1  -16%
5. O=Cc1cn(Cc2ccc(F)cc2Cl)c2ccccc12  -14.2%
6. Cc1cc(C=C2C(=O)NC(=O)NC2=O)c(C)n1-c1ccncc1  -12.2%
7. C=CCN(CC=C)C(=O)Nc1ccc(OCC)cc1  -8.07%
8. COc1ccccc1N=Nc1c(O)[nH]c(=S)[nH]c1=O  -3.75%
9. Cc1ccc(-n2c(/C=C/c3cccc(C(F)(F)F)c3)nc3ccccc3c2=O)cc1  -1.25%
10. Cc1ccc(NC(=O)N(Cc2ccc3c(c2)OCO3)C2CCN(Cc3ccccc3)CC2)cc1F  -0.703%
11. CCN(CC)C(=O)c1ccc(NC(=O)c2sccc2-c2ccccc2)cc1  -0.659%
12. Cc1cccc(Cn2cccc(C(=O)Nc3ccc4c(c3)OCCO4)c2=O)c1  0.23%
13. O=C(CN1CCCC1=O)NCCc1ccccc1  0.404%
14. CC(C)(C)c1ccc(CN2C(=O)CN=C(c3ccccc3)c3ccccc32)cc1  1.27%
15. COc1ccccc1N=C1SCCCN1C  2.97%
16. Cc1ccccc1N1C(=O)NC(=O)/C(=C\c2cc(C)n(C)c2C)C1=O  3.72%
17. N[C@@H](Cc1c[nH]c2ccccc12)c1nnc(SCc2c(F)cccc2Cl)o1  4.81%
18. Cc1nnc(NC(=O)c2cccn(Cc3cccc(F)c3)c2=O)s1  9.23%
19. O=C1NC(=O)N(Cc2ccco2)C(=O)/C1=C\c1cccn1CCOc1ccccc1  9.43%
20. COc1ccc2c3c1O[C@H]1C[C@@H](O)C=C[C@@]31CCN(C)C2  11.5%
21. Cc1ccc(-c2nn(CCC#N)cc2C(=O)O)cc1C  11.6%
22. CN(C)c1ccc(/C=C2\CC3C4CC=C5CC(O)CCC5(C)C4CCC3(C)C2=O)cc1 (stereo not given)  15.5%
23. COc1ccccc1N1CCN(C(CNC(=O)Oc2ccccc2)c2cccnc2)CC1 (stereo not given)  21.6%
24. Cc1cc2ccccn2c1C(C[N+](=O)[O-])c1c(F)cccc1Cl (stereo not given)  26.7%
25. C[N+]12CN3CN(CN(C3)C1)C2  36.4%
26. OC(Cn1c2ccccc2c2ccccc21)C[n+]1ccccc1 (stereo not given)  38.7%
27. CCN1CCN(c2nc3c(c(=O)[nH]2)CCC3)CC1  40.3%
28. Cc1nc2ccccc2c(=O)n1-c1ccc(Cl)cc1Cl  47.9%

In the case of Cc1cccc(N2C(=O)NC(=O)/C(=C\c3cnn(-c4ccccc4)c3)C2=O)c1, the Potency is reported as 39.8 µM (active).
For COc1ccc(N2C(=O)/C(=C/c3ccco3)C(=O)NC2=S)cc1, the Potency was 2.82 µM (active).
With Cc1c(C(=O)O)cccc1-n1c(C)cc(/C=C2\C(=O)NC(=O)N(c3ccc4c(c3)OCO4)C2=O)c1C the Potency was 11.2 µM (active).
CCOc1ccc(-c2cc(C)n3nc(C(=O)Nc4ccc(C)c(C)c4)cc3n2)cc1 was tested, and the Potency was 8.91 µM (active).
With Cc1cc(/C=C2/C(=O)NC(=O)N(Cc3ccco3)C2=O)c(C)n1-c1ccc(C(=O)O)cc1 the Potency was 17.8 µM (active).
With O=C1CC(=O)N(Cc2ccccc2)C(=O)N1CCCCCCN1C(=O)CC(=O)N(Cc2ccccc2)C1=O the Potency was 28.2 µM (active).
CCOCCc1c(O)[nH]c(=S)[nH]c1=O was tested, and the Potency was 35.5 µM (active).
O=C(OCC1O[C@@H](OC(=O)c2cc(O)c(O)c(O)c2)[C@@H](OC(=O)c2cc(O)c(O)c(O)c2)[C@@H](OC(=O)c2cc(O)c(O)c(O)c2)[C@@H]1OC(=O)c1cc(O)c(O)c(O)c1)c1cc(O)c(O)c(O)c1 (stereo not given in full) was tested, and the Potency was 0.158 µM (active).

In order of falling “activity change, negative = inhibition” value:
1. C=CCN1CCC23c4c5ccc(O)c4O[C@H]2C(=O)CC[C@@]3(O)C1C5 (stereo not given in full)  16.9% [at 57.1 µM]
2. CCCCN1C2CCC1CC(OC(c1ccc(F)cc1)c1ccc(F)cc1)C2 (stereo not given)  16.4% [at 57.1 µM]
3. CCOC(=O)c1ncn2c1[C@@H]1CCCN1C(=O)c1cc(OC)ccc1-2  12% [at 57.1 µM]
4. NCCc1c[nH]c2ccc(O)cc12  11.3% [at 57.1 µM]
